Compounds without any hit were thinned out: in the full panel of roughly 79,000, 15% have a hit. Values without a mark were called inactive. Calls of active or inactive are those of the source. Rule as the data show it: active = growth inhibition above about 70%; inactive = the rest.
Experiments:
[1] = NCI Yeast Anticancer Drug Screen. Data for the rad52 strain (AID 147);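 also: 0% = growth of vehicle-treated control cultures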; conditions: S. cerevisiae rad52 mutant growth inhibition, stronger effect = higher value
Procedure, shortened: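 Here a repair-compromised yeast strain receives each compound; its growth is then quantified and normalised to vehicle-only controls.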

[2] = NCI Yeast Anticancer Drug Screen. Data for the wt1 strain (AID 149);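 also: 0% = growth of vehicle-treated wt1 cultures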; conditions: S. cerevisiae wt1 strain (SPY 50644) growth inhibition, stronger effect = higher value
Procedure, shortened: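 Measured: growth of wt1 yeast under compound versus vehicle treatment, reported as inhibition.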

[3] = NCI Yeast Anticancer Drug Screen. Data for the rad50EPP+ strain (AID 151);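 also: 0% = growth of vehicle-treated control cultures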; conditions: S. cerevisiae rad50 mutant strain, stronger effect = higher value
Procedure, shortened: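 Read-out is yeast growth inhibition relative to vehicle; cells used were the rad50EPP+ strain.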

[4] = NCI Yeast Anticancer Drug Screen. Data for the mgt1 strain (AID 153); conditions: S. cerevisiae mgt1 mutant growth inhibition, stronger effect = higher value
Procedure, shortened: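 Measured: inhibition of mgt1 yeast growth by compound, normalized to vehicle-treated cultures.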

[5] = NCI Yeast Anticancer Drug Screen. Data for the rad50 strain (AID 155);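 also: 0% = growth of vehicle-only cultures of the same strain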; conditions: S. cerevisiae rad50 strain growth inhibition, stronger effect = higher value
Procedure, shortened: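 Growth of the mutant yeast was measured after compound exposure and referenced to vehicle-treated cultures.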

[6] = NCI Yeast Anticancer Drug Screen. Data for the mec2-1 strain (AID 157); conditions: S. cerevisiae mec2-1 strain, stronger effect = higher value
Procedure, shortened: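 Using mec2-1 yeast: add compound, measure growth, express inhibition versus vehicle-treated cultures.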

[7] = NCI Yeast Anticancer Drug Screen. Data for the rad14 strain (AID 159);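 also: 0% = growth of vehicle-treated control cultures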; conditions: S. cerevisiae rad14 strain growth inhibition, stronger effect = higher value
Procedure, shortened: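 Here, inhibition of yeast growth was measured after compound exposure, using a strain with a genetic defect in DNA damage repair and vehicle-treated cultures as the reference.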

[8] = NCI Yeast Anticancer Drug Screen. Data for the sgs1 mgt1 strain (AID 161);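 also: 0% = growth of cultures given vehicle only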; conditions: S. cerevisiae sgs1 mgt1 strain, stronger effect = higher value
Procedure, shortened: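 This yeast growth screen uses a strain with defined DNA-repair lesions; compound-treated growth is compared with vehicle-treated growth.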

[9] = NCI Yeast Anticancer Drug Screen. Data for the CLN2oe strain (AID 163);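 also: 0% = growth of vehicle-only control cultures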; conditions: S. cerevisiae CLN2oe strain, stronger effect = higher value
Procedure, shortened: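 Whole-cell yeast growth assay. A strain engineered for altered cell-cycle control received compound, and inhibition relative to vehicle-treated cultures was recorded.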

[10] = NCI Yeast Anticancer Drug Screen. Data for the cln2 rad14 strain (AID 165);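 also: 0% = growth equal to vehicle treated cultures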; conditions: S. cerevisiae cln2 rad14 strain, stronger effect = higher value
Procedure, shortened: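 Yeast strain cln2 rad14, bearing defects in cell cycle control and DNA repair, serves as the test system; values reflect growth inhibition compared with vehicle.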

[11] = NCI Yeast Anticancer Drug Screen. Data for the bub3 strain (AID 167); conditions: S. cerevisiae bub3 mutant strain, stronger effect = higher value
Procedure, shortened: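 Whole-cell yeast assay. The mutant strain was incubated with compounds, and growth inhibition was determined by comparison with vehicle-treated cells.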

[12] = NCI Yeast Anticancer Drug Screen. Data for the wt2 strain (AID 169);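 also: 0% = growth of vehicle-treated yeast cultures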; conditions: S. cerevisiae wt2 strain growth inhibition, stronger effect = higher value
Procedure, shortened: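 Treated yeast vs. vehicle-treated yeast: growth inhibition determined.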

[13] = NCI Yeast Anticancer Drug Screen. Data for the mlh1 strain (AID 171);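 also: 0% = growth of vehicle-treated control cultures of the same strain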; conditions: S. cerevisiae mlh1 strain growth inhibition, stronger effect = higher value
Procedure, shortened: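 A yeast strain with a defined genetic lesion serves as the test organism. Cultures receive compound or vehicle, and growth is measured.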

[14] = NCI Yeast Anticancer Drug Screen. Data for the sgs1 strain (AID 173);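 also: 0% = growth of vehicle-only control cultures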; conditions: S. cerevisiae sgs1 mutant, stronger effect = higher value
Procedure, shortened: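 A genetically defined yeast mutant is incubated with the test compound, and its growth is compared to that of the same strain given vehicle.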

[15] = NCI Yeast Anticancer Drug Screen. Data for the mlh1 rad18 strain (AID 175); conditions: S. cerevisiae mlh1 rad18 strain growth inhibition, stronger effect = higher value
Procedure, shortened: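 Steps: expose repair-defective yeast to compound; measure growth; express inhibition against vehicle-treated controls.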

[16] = NCI Yeast Anticancer Drug Screen. Data for the rad18 strain (AID 177); conditions: S. cerevisiae rad18 mutant growth inhibition, stronger effect = higher value
Procedure, shortened: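 Measured value is growth inhibition of a yeast strain bearing a DNA repair alteration, referenced to vehicle-treated cells.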

[17] = at 5.0 µM (retest, dose inferred, filed as 0.5)
[18] = at 50.0 µM (retest, dose inferred, filed as 5.0)

Work on `C[C@H](CCC1=NC(C)(C)CO1)C1CCC2[C@@H]3C(O)C[C@@H]4CC(O)CC[C@]4(C)C3CC[C@@]21C` (stereo partly drawn) yielded a growth inhibition ([1]; at 1.2 µM) of -3%, a growth inhibition ([1]; at 3.7 µM) of -5% and a growth inhibition ([1]; at 11.0 µM) of -9%. The growth inhibition ([1]; at 33.0 µM) was 70% (active), the growth inhibition ([1]; at 100.0 µM) was 99% (active) and the growth inhibition ([2]; at 1.2 µM) was -3%. The growth inhibition ([2]; at 3.7 µM) was -5%, the growth inhibition ([2]; at 11.0 µM) was -11% and the growth inhibition ([2]; at 33.0 µM) was 37%. For the same molecule, the growth inhibition ([2]; at 100.0 µM) was 99% (active), the growth inhibition ([3]; at 1.2 µM) was -4% and the growth inhibition ([3]; at 3.7 µM) was -3%. For the same molecule, the growth inhibition ([3]; at 11.0 µM) was -3%, the growth inhibition ([3]; at 33.0 µM) was -4% and the growth inhibition ([3]; at 100.0 µM) was 25%. The growth inhibition ([4]; at 1.2 µM) was -7%, the growth inhibition ([4]; at 3.7 µM) was -8% and the growth inhibition ([4]; at 11.0 µM) was -9%. For the same molecule, the growth inhibition ([4]; at 33.0 µM) was 71% (active), the growth inhibition ([4]; at 100.0 µM) was 100% (active) and the growth inhibition ([5]; at 1.2 µM) was -3%. The growth inhibition ([5]; at 3.7 µM) was -4%, the growth inhibition [5, 17] was 1% and the growth inhibition ([5]; at 11.0 µM) was -8%. The growth inhibition ([5]; at 33.0 µM) was 76% (active), the growth inhibition [5, 18] was 95% (active) and the growth inhibition ([5]; at 50.0 µM) was 99.4% (active). The growth inhibition ([5]; at 100.0 µM) was 99% (active), the growth inhibition ([6]; at 1.2 µM) was -5% and the growth inhibition ([6]; at 3.7 µM) was -3%. The growth inhibition [6, 17] was -2%, the growth inhibition ([6]; at 11.0 µM) was -6% and the growth inhibition ([6]; at 33.0 µM) was 84% (active). For the same molecule, the growth inhibition [6, 18] was 98% (active), the growth inhibition ([6]; at 50.0 µM) was 99.8% (active) and the growth inhibition ([6]; at 100.0 µM) was 100% (active). For the same molecule, the growth inhibition ([7]; at 1.2 µM) was -4%, the growth inhibition ([7]; at 3.7 µM) was -4% and the growth inhibition ([7]; at 11.0 µM) was 1%. For the same molecule, the growth inhibition ([7]; at 33.0 µM) was 99% (active), the growth inhibition ([7]; at 100.0 µM) was 100% (active) and the growth inhibition [8, 17] was 3%. The growth inhibition [8, 18] was 98% (active), the growth inhibition ([8]; at 50.0 µM) was 99.7% (active) and the growth inhibition ([9]; at 1.2 µM) was -6%. It also gave a growth inhibition ([9]; at 3.7 µM) of -12%, a growth inhibition ([9]; at 11.0 µM) of -11% and a growth inhibition ([9]; at 33.0 µM) of 62%. For the same molecule, the growth inhibition ([9]; at 100.0 µM) was 99% (active), the growth inhibition [10, 17] was 1% and the growth inhibition [10, 18] was 96% (active). For the same molecule, the growth inhibition ([10]; at 50.0 µM) was 97.9% (active), the growth inhibition ([11]; at 1.2 µM) was -3% and the growth inhibition ([11]; at 3.7 µM) was -2%. The growth inhibition [11, 17] was 0%, the growth inhibition ([11]; at 11.0 µM) was -10% and the growth inhibition ([11]; at 33.0 µM) was 79% (active). For the same molecule, the growth inhibition [11, 18] was 98% (active), the growth inhibition ([11]; at 50.0 µM) was 98.5% (active) and the growth inhibition ([11]; at 100.0 µM) was 99% (active). For the same molecule, the growth inhibition ([12]; at 1.2 µM) was -4%, the growth inhibition ([12]; at 3.7 µM) was -7% and the growth inhibition ([12]; at 11.0 µM) was -12%. For the same molecule, the growth inhibition ([12]; at 33.0 µM) was 95% (active), the growth inhibition ([12]; at 100.0 µM) was 100% (active) and the growth inhibition ([13]; at 1.2 µM) was -3%. For the same molecule, the growth inhibition ([13]; at 3.7 µM) was -6%, the growth inhibition ([13]; at 11.0 µM) was -6% and the growth inhibition ([13]; at 33.0 µM) was 87% (active). For the same molecule, the growth inhibition ([13]; at 100.0 µM) was 100% (active), the growth inhibition ([14]; at 1.2 µM) was -3% and the growth inhibition ([14]; at 3.7 µM) was -4%. For the same molecule, the growth inhibition ([14]; at 11.0 µM) was -6%, the growth inhibition ([14]; at 33.0 µM) was 90% (active) and the growth inhibition ([14]; at 100.0 µM) was 100% (active). The growth inhibition [15, 17] was -7%, the growth inhibition [15, 18] was 98% (active) and the growth inhibition ([15]; at 50.0 µM) was 99.4% (active). For the same molecule, the growth inhibition ([16]; at 1.2 µM) was -5%, the growth inhibition ([16]; at 3.7 µM) was -6% and the growth inhibition ([16]; at 11.0 µM) was -6%. For the same molecule, the growth inhibition ([16]; at 33.0 µM) was 96% (active) and the growth inhibition ([16]; at 100.0 µM) was 99% (active).

Source: PubChem BioAssay (NCI)
